The whole screen tested about 75,000 compounds, of which about 5,700 (7.6%) were called active. Roughly 7% stayed inconclusive and do not appear here. Calls come from the whole dose curve; as a rule, active = well fitted inhibition curve with a large enough effect; inconclusive = small, poorly fitted or top-dose-only effect; inactive = no such curve, though single readings can be large or run the other way. This excerpt belongs to a sample that is enriched for actives.
Target: 3-hydroxyacyl-CoA dehydrogenase type-2 (Homo sapiens) (UniProt Q99714)
Assay: qHTS Assay for Inhibitors of HSD17B4, hydroxysteroid (17-beta) dehydrogenase 4;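 note: the protocol describes HADH2 (HSD17B10) and not the HSD17B4 of the title; nearly all actives have a fitted effect of over 70% in size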
Conditions: recombinant HSD17B10, NADH fluorescence kinetic; series mostly up to 57.1 µM; activity change, negative = inhibition: at the top concentration
Summary of the method: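 Enzyme plus compound, 15 min room temperature; substrate mix added (NAD+ 1 mM, beta-hydroxybutyryl-CoA 90 uM final); plates read kinetically for NADH fluorescence. HADH2 was His-tagged, E. coli-derived, 20 nM.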
% is set by controls: 0 for no effect and ±100 for the full control effect; potency is the fitted concentration of half-maximal effect.

Activity change, negative = inhibition, inactive:
CCC[C@@H]1C[C@@]1(CCC)C(NS(=O)(=O)c1cccc2cccnc12)c1ccc(Cl)cc1 (some centres undefined) 1.13%, O=C1CCc2cc(S(=O)(=O)N3CCC(C(=O)NCc4ccccc4Cl)CC3)ccc2N1 -0.8%, C=C1C([C@@]2(C)C(OC(C)=O)CC(=O)O[C@@](C)(COC(C)=O)C2CC(=O)OC)C(OC=O)C(OC(=O)C(O)C(C)CC)[C@]2(C)C(c3ccoc3)CC(=O)C12O (some centres undefined) 1.47%, O=C(O)c1nn(-c2ccc(Cl)cc2)c2c1C(=O)c1ccccc1C2=O -2.81% [at 11.4 µM], COC(=O)c1cccc(NC(=O)CSc2nc(C)cc(=O)[nH]2)c1 -5.5%, CCOC(=O)c1ccc2[nH]c(C)c(CN3CCN(C)CC3)c(=O)c2c1 -8.08%, CCOc1ccc(C2C(C(=O)NC)=C(C)Nc3nc4ccccc4n32)cc1OC (centres undefined) -3.06%, CN(C)c1cc2c(Nc3ccc4c(cnn4Cc4ccccc4)c3)ncnc2cn1 -7.72%, CCNC(=S)NCC -1.94%, CCCNC(=O)C1CC(=O)N(c2ccc(OCC(=O)Nc3cccc(C)c3C)cc2)C1 (centres undefined) 0.177%, O=C(O)Cc1ccc(NC(=O)c2cccs2)cc1 2.96%, O=C(O)c1ccc(NC(=O)c2cccs2)cc1 6.76%, CCOC(=O)N1CCC(Nc2c(NCCN3CCN(c4cccc(Cl)c4)CC3)c(=O)c2=O)CC1 7.7%, CCC(CCC(C)C1CCC2C3CC=C4CC(O)CC[C@@]4(C)C3CC[C@@]12C)C(C)C (some centres undefined) 5.26%, COC(=O)c1ccc(/C=N\n2c(C)nnc2C)cc1 7.86%, COc1ccccc1-c1cc(NCc2cccs2)ncn1 -18.8%, CC1OC(OCC2OC(Oc3c(-c4ccc(O)c(O)c4)oc4cc(O)cc(O)c4c3=O)C(O)C(O)C2O)[C@@H](O)C(O)C1O (some centres undefined) -4.69%, COc1ccc(CCC(=O)c2c(O)cc(OC3OC(CO)C(O)C(O)C3O[C@@H]3OC(C)C(O)C(O)C3O)cc2O)cc1O (some centres undefined) 4.07%, CN1C(=O)c2ccccc2C(C(=O)NCCCN2CCCC2)C1c1c[nH]c2ccccc12 (centres undefined) -4.95%, CC(C)(C)c1ccc(OC2C=CC(C#Cc3ccccc3)OC2CO)cc1 (centres undefined) -6.55% [at 11.4 µM], COc1ccc(CCNC(=O)C2CCN(c3nn4c(=O)cc(C)nc4s3)CC2)cc1OC 9.45%, CCCS(=O)(=O)N1CCC(C(=O)NCCc2ccc(OC)c(OC)c2)CC1 -7.07%, CCC(C)NC(=O)C1CCC(=O)N1Cc1ccc(C)cc1 (centres undefined) -0.529%, CC(C)CO/N=C1/C[C@@H](O)[C@@H](O)[C@@H]2[C@@H]3C(=O)N(C[C@@H]4CCCO4)C(=O)[C@H]3CC[C@@H]12 9.42% [at 11.4 µM], CC(C)CCn1c(CN(C)Cc2ccccc2)nc2c1c(=O)n(C)c(=O)n2C 15.1%, CN(Cc1ccccc1)c1nc2c(c(=O)[nH]c(=O)n2C)n1CCSc1nc2ccccc2[nH]1 4.72%, COc1ccc(OC)c(C(=O)c2coc3ccc(O)c(CN4CCOCC4)c23)c1 -2.85%, CN1CCN(Cc2c(O)ccc3c2oc(=O)c2ccccc23)CC1 -4.22%, COc1ccc(S(=O)(=O)N(CCCN2CCCC2=O)Cc2cc3c(C)ccc(C)c3[nH]c2=O)cc1 15.2%, O=C1Nc2ccccc2C12Nc1ccccc1S2 (centres undefined) -3.38%, CCCOc1ccccc1C1CC(=O)Nc2cc3c(cc21)OCO3 (centres undefined) -11.5%, O=C(Nc1ccc(Cl)cc1)c1ccsn1 -3.23%, COC(=O)c1ccc(S(=O)(=O)c2ccc(C(=O)OC)s2)s1 -3.45%, CCCC[C@@H]1C[C@H]1C(NC(=O)c1ccc(-c2ccccc2)cc1)c1ccc(-c2ccccc2)cc1 (some centres undefined) 8.02%, Cc1oc2nc(SCC(=O)NCc3cccnc3)nc(N)c2c1C 3.67%, COc1ccc(-n2c(=O)c(C)nc3cnc(N4CCOCC4)nc32)cc1 -9.06%, COCCn1c(CN2CCC(Cc3ccccc3)CC2)nc2c1c(=O)n(C)c(=O)n2C -1.46%, COc1ccccc1CCn1c(=O)c(-c2cn(C)c3ccccc23)nc2cncnc21 59.3%, CCOC(=O)c1cc2occc2n1CC(=O)NC1CCC(C)CC1 (centres undefined) 4.68%, CCOC(=O)C1CCCN(C(=O)CN(c2ccc(OC)cc2)S(=O)(=O)c2c(C)noc2C)C1 (centres undefined) 1.74%, O=C(Nc1nc(-c2ccc3c(c2)OCO3)cs1)c1ccncc1 -11.3%, c1ccc(Nc2nc(-c3ccncc3)cs2)nc1 -3%, CN/C(=C\[N+](=O)[O-])NCCSCc1csc(CN(C)C)n1 -2.14% [at 25.6 µM], COc1cccc(Cn2c(=O)c(C)nc3cnc(Oc4ccccc4)nc32)c1 -1.84%, O=c1c(CCc2ccccc2)nc2cncnc2n1C1CC1 3.62%, Cn1c(=O)n(CCc2ccccc2)c(=O)c2c1nc1n2CCCN1c1ccccc1 0.651%, Cn1cc(-c2nc3cnc(N4CCNCC4)nc3n(CCc3ccccc3)c2=O)c2ccccc21 5.99%, Cn1c(=O)c(CCc2ccccc2)nc2cnc(Nc3ccccc3)nc21 41%, Cc1nc2cnc(Nc3ccccc3)nc2n(Cc2ccc(F)cc2)c1=O 5.1%, O=c1cnc2cnc(Nc3ccccc3)nc2n1Cc1ccc(F)cc1 -8.38%, COc1cccc(Nc2ncc3ncc(=O)n(C4CC4)c3n2)c1 7%, COc1cc(Cl)cc(C2NC(=O)NC(C)=C2C(=O)NCc2ccccc2)c1O (centres undefined) 8.34%, CCC(=O)c1ccc(OCC(O)CN2C(=O)NC(C)(C)C2=O)cc1 (centres undefined) 6.49%, COc1ccc(C2CC(=O)c3c(O)cc(OC4OC(COC5OC(C)C(O)C(O)C5O)C(O)C(O)C4O)cc3O2)cc1O (centres undefined) 1.68%, CCn1cc(C(=O)NCc2ccc3c(c2)OCO3)c2cc(OC)c(OC)cc2c1=O -19.8%, CCCc1nnc(NC(=O)c2cc(OC)cc(OC)c2)s1 -11.4%, CCOC(=O)N1CCN(C(=O)c2cn(C)c3ccc(S(=O)(=O)N4CCCC4)cc3c2=O)CC1 -11.3%, C=CCOC(=O)C(C(C)=O)C(NC(=O)OC)c1ccccc1 (centres undefined) 10.6% [at 11.4 µM], CC(C)(C)n1nnnc1C(c1cccs1)N(Cc1cccnc1)CC1CCCO1 (centres undefined) 7.97%, CS(=O)(=O)N1CCC[C@@]2(CCN(c3ccncc3)C2)C1 -5.74%, COC(=O)C1=C(C)N(C)C(C)=C(C(=O)OC)C1c1cccc(Br)c1 -5.98%, Nc1nc2nc(Cl)[nH]c2c(=O)[nH]1 -5.13%, COc1ccc(-c2nnc(SCC(=O)c3cccs3)o2)c(OC)c1 -0.925%, Cc1cc(NC(=O)c2cc(-c3cccs3)on2)nn1Cc1ccc(Cl)cc1 45.3%, O=C(O)c1ccc(Cl)c(S(=O)(=O)Nc2ccccc2Cl)c1 -7.94%, C=CCn1c(COc2ccccc2C)nnc1SCC(=O)O 5.36%, Clc1ccc(C2[C@H]3CN(CC4CCCCC4)[C@H](c4ccccc4)C34CC2(c2cccnc2)C4)cn1 (some centres undefined) 2.17%, O=c1cc(Cn2nnc(-c3ccc(Cl)cc3)n2)nc2sccn12 -10.6%, O=c1c(-c2ccc(F)cc2)nc2cnc(N3CCNCC3)nc2n1Cc1cccs1 13.7%, Cc1ccc(Br)cc1 2.4%, CC(=O)OCC(=O)C1CCC2C3CCC4=CC(=O)CC[C@@]4(C)C3CC[C@]12C (some centres undefined) 2.78%, O=C(c1cnccn1)N1CCC[C@@]2(CCN(Cc3ccncc3)C2)C1 -0.839%, CCN(CC)C(=O)CSc1nnc(-c2cccc(OC)c2)o1 10.4%

Potency, active:
CCOC(=O)c1[nH]c2ccc(OC)cc2c1NC(=O)N1CCOCC1 25.1 µM, CCOC(=O)Cc1c(C)nc2c(C#N)c(C)nn2c1C 25.1 µM, NC(=O)CSC1=Nc2ccccc2C2=NC(CCC(=O)NCc3ccc(F)cc3)C(=O)N12 (centres undefined) 31.6 µM, CCCCOc1ccc(-c2ncc(C(=O)OCC)c(N)n2)cc1 31.6 µM, COc1ccc(Oc2ncc3nc(-c4ccc(F)cc4)c(=O)n(C)c3n2)cc1 31.6 µM, CC(C)Cn1c(N)c(C(=O)NCc2cccs2)c2nc3ccccc3nc21 15.8 µM, CCC1(C)Cc2c(sc3nc4n(c(=O)c23)CCCS4)CO1 (centres undefined) 31.6 µM, O=C(c1ccco1)N1CCC2(CC1)CCN(c1ncccn1)CC2 31.6 µM, O=c1c(-c2ccccc2)coc2c(CN3CCOCC3)c(O)ccc12 31.6 µM, CCCc1[nH]nc2c1C(c1ccc(Br)s1)C(C#N)=C(N)O2 (centres undefined) 20 µM, Cc1nc2ccc(NC(=O)N3CCC(c4ccccc4)C3)cc2nc1C (centres undefined) 25.1 µM, COc1cc2nc(N3CCN(C(=O)[C@@H]4CCCO4)CC3)nc(N)c2cc1OC 12.6 µM, CCCOc1ccc2c3c(c(=O)oc2c1OCCC)CCC3 12.6 µM, COc1ccc(S(=O)(=O)N2CCN(C(=O)c3cccs3)CC2)cc1OC 3.98 µM, O=C1CCCN1CCCNc1ncnc2c1[nH]c1ccccc12 31.6 µM, C=CCOc1ccc(/C=N/n2cncn2)cc1OC 15.8 µM, CCCCCC(=O)Nc1ccc2oc(-c3ccncc3)nc2c1 31.6 µM, COCCn1c(=O)[nH]c2cc(C(=O)NCc3cccnc3)ccc2c1=O 31.6 µM, c1ccc(CSc2nnc(-c3ccco3)c(-c3ccco3)n2)cc1 10 µM, COc1ccc(C(=O)N2CCC3(CC2)CCN(c2ccccn2)CC3)cc1 25.1 µM, CC(C)(C)OC(=O)c1c(N)n(CCCN2CCCC2=O)c2nc3ccccc3nc12 25.1 µM

Reference: PubChem BioAssay AID893 (National Center for Advancing Translational Sciences (NCATS), 2007)
